Hits are enriched below; roughly 2.6% of the tested compounds scored in any of these assays.
FH mod – Identification of activators of human fumarate hydratase by quantitative high-throughput screening | Fumarate hydratase, mitochondrial (Homo sapiens), P07954 | FH coupled MDH/diaphorase resazurin fluorescence, 15 min | Potency, µM (series often up to 79.9 µM), usual class: inhibitors | 54,000 compounds, 0.22% hits | AID 1347055, 2019; also: the screen sought activators but most active calls are inhibition curves; nearly all actives have a fitted effect of over 45% in size
Target sequence (P07954 whole entry, looked up): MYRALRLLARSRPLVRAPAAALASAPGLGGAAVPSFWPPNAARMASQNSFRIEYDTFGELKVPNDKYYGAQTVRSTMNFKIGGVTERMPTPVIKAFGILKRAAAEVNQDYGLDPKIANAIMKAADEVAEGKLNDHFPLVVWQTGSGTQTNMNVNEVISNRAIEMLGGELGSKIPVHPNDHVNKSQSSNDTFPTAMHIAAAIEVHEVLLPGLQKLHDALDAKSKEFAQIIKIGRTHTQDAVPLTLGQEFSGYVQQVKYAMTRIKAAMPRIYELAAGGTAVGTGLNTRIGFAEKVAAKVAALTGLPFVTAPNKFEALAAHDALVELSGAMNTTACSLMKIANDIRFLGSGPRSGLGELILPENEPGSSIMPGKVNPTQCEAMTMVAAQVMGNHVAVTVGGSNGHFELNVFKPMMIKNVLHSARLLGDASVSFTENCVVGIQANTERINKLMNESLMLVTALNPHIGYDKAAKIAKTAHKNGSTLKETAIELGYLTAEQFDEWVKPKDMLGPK
HTT-AS promoter – activators of huntingtin-antisense promoter activity; 48,000 compounds, 0.24% hits; Potency, µM (doses to about 57.5 µM), most hits filed as activators; HEK293 HTT-AS promoter firefly luciferase reporter, 24 h; response scale: percent change from vehicle, -100% = no light; AID 1508624; also: nearly all actives have a fitted effect of over 55% in size
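Quantitative HTS used concentration series of up to 57.5 uM final on HEK293 luciferase reporter cells, 24 h at 37 degrees C. Readout was Dual-Glo firefly luminescence.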
HTT prom inh – inhibits huntingtin promoter activity; 48,000 compounds, 0.93% hits; AID 1508623; Potency, µM (highest dose often 57.5 µM), actives largely listed as inhibitors; HEK293 HTT promoter firefly luciferase reporter, 24 h; also: nearly all actives have a fitted effect of over 50% in size
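HEK293 Fluc reporter, 2,500 cells/well, 24 h pre-culture; cpds up to 57.5 uM final, 24 h 37 degrees C; Dual-Glo, 10 min RT; normalized vehicle = 0%, zero RLU = -100%.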
NTMT1 inhibitor – NTMT1 methyltransferase inhibition; NTMT1 MTase-Glo SAH luminescence, purified enzyme; Potency, µM (doses to about 114 µM), usual class: inhibitors; 59,000 compounds, 2.5% hits; AID 1645870; also: nearly all actives have a fitted effect of over 65% in size
Hits are given with their value; i = inactive; ? = inconclusive; nt = no result shown; ! = not active in a repeat; [ ] = another dose, or the depositor's remark. Calls follow the shape of the dose curve; as a rule, active = well fitted curve in the direction sought with a large enough effect; inconclusive = small, poorly fitted or top-dose-only effect, or another doubt; inactive = no such curve, though single readings can be large; an effect the other way counts as inactive or inconclusive.

SMILES	FH mod	HTT-AS promoter	HTT prom inh	NTMT1 inhibitor
O=C(Nc1ccc(-n2cncn2)c(F)c1)Nc1nnc(-c2ccncc2)s1	nt	nt	nt	i
O=C(O)/C(S)=C/c1ccc(I)cc1	nt	nt	nt	79µM
COC(=O)c1c(C)oc2ccc(N(C(=O)c3ccncc3)S(=O)(=O)c3ccc(OC)cc3)cc12	?	i	2.2µM	i
CC(=O)N1c2ccc(-c3ccc(C(=O)O)cc3)cc2[C@H](Nc2ccc(Cl)cc2)C[C@@H]1C	nt	nt	nt	i
CCOc1ccc(C(=O)Oc2ccc(-c3nc4ccccc4[nH]3)cc2)cc1Cl	nt	nt	nt	i
C[C@@H]1C(=O)OC[C@H]2C(C(=O)O)=C[C@@H]3CC(C)(C)C[C@]312	i	nt	nt	?
C=CC(=O)N1CC(N2CCN(C(=O)CNc3cc(C4(C)CC4)c(Cl)cc3O)CC2)C1	nt	nt	nt	i
Cc1nc2cc(-c3ccccc3)nn2c(C)c1CCC(=O)Nc1ccc(F)cc1F	i	i	?	i
Cc1ccc(-n2ncc3c(NCCc4ccccc4)ncnc32)cc1C	i	?	i	i
COc1ccc(-c2nc3c(c(SCC(=O)Nc4cccc(O)c4)n2)Cc2c(CO)cnc(C)c2O3)cc1	?	i	i	45µM
COc1ccc(CNc2ccc(S(=O)(=O)Nc3nccs3)cc2)cc1O	nt	nt	nt	i
Cc1ccc(Cl)cc1N1CCN(C(=O)C2CCCN(Cc3nc(-c4cccc(Cl)c4)oc3C)C2)CC1 (configuration not stated)	?	i	35µM	i
NNCCc1ccccc1	i	4µM!	i	?
CC(=O)c1c(C)oc2ccc(N(C(=O)c3ccncc3)S(=O)(=O)c3ccc(C)cc3C)cc12	i	i	28µM	i
CO[C@H]1O[C@@H]2O[C@@]3(C)CCC4[C@H](C)CCC([C@H]1C)[C@]42OO3 (some centres not stated)	i	nt	nt	i
O=C(CCc1nnc2n(Cc3ccc(Cl)cc3)c(=O)c3ccccc3n12)NCCC1=CCCCC1	i	nt	nt	i
Cc1cc(C(=O)Nc2cccc(C(=O)Nc3cccc(C(F)(F)F)c3)c2)on1	i	nt	nt	i
Cn1cc(C2=C(c3cn(CCCSC(=N)N)c4ccccc34)C(=O)NC2=O)c2ccccc21	i	nt	nt	3.2µM
Cc1ccc(S(=O)(=O)c2nnn3c2nc(NCc2ccc(F)cc2)c2sccc23)cc1	i	i	i	89µM
COc1cc2[nH]c(=O)n(Cc3ccc(C(=O)N4CCN(c5ccc(Cl)cc5)CC4)cc3)c(=O)c2cc1OC	i	i	14µM	i
COc1cc(C(=O)Nc2ccc3nc4n(c(=O)c3c2)CCCCC4)cc(OC)c1OC	i	i	i	50µM
CN(c1ccc(F)cc1)S(=O)(=O)N1CCCC(C(=O)NCc2ccccc2Cl)C1 (configuration not stated)	i	i	?	i
CC1=C2CC(C)(C)CC2C(O)C2=C(C1)C(=O)OC2O (configuration not stated)	i	nt	nt	i
CC1CCN(c2nc3ccc(C(=O)NCc4ccccc4)cc3s2)CC1	i	i	0.11µM	i
CSc1ncc(C(=O)N2CCN(c3ccc(Cl)cc3)CC2)c(C)n1	i	i	i	i
SMILES	FH mod	HTT-AS promoter	HTT prom inh	NTMT1 inhibitor
Cc1nc2cc(-c3cccc(F)c3)nn2c(C)c1CCC(=O)Nc1ccccc1C(N)=O	i	i	2.2µM	?
Cc1ccc(S(=O)(=O)n2cc(C(=O)Nc3nc(-c4ccccc4)cs3)c3ccccc32)cc1	nt	nt	nt	i
CCN1CCN(Cc2ccc(-c3cc4c(NC(C)c5ccccc5)ncnc4[nH]3)cc2)CC1 (configuration not stated)	i	nt	nt	14µM
COc1ccc(Br)cc1S(=O)(=O)NC(=O)/C=C/c1ccccc1Cc1ccc2ccccc2c1	20µM	nt	nt	nt
CCOc1ccc(S(=O)(=O)N(C(=O)c2ccncc2)c2ccc3oc(C)c(C(=O)OC)c3c2)cc1	?	i	2µM	i
O=C(CSc1nc(-c2ccc(F)cc2)nc2c1Cc1ccccc1O2)Nc1cccc(C(=O)O)c1	i	i	i	6.3µM
CN(C)CCOc1ccc(-c2nc(-c3ccc4c(c3)CCC4=NO)c(-c3ccncc3)[nH]2)cc1	i	i	i	?
Cc1cc(OCCCSc2nc(-c3ccc(C(C)(C)C)cc3)nc3cc(=O)[nH]n23)ccc1Cl	?	i	i	50µM!
COc1ccc(NS(=O)(=O)c2cc(Br)cc3c2N(C(=O)C2CC2)CC3)cc1OC	i	i	5.6µM	?
O=C1c2c(O)ccc(O)c2C(=O)c2c(NCCNCCO)ccc(NCCNCCO)c21	?	i	?	28µM!
O=C1NCCSc2c1sc1ccc(O)cc21	i	nt	nt	?
C[n+]1c2cc(N)ccc2cc2ccc(N)cc21 (tested in a mixture with another compound)	i	i	i	40µM
CCOC(=O)c1c(NC(=O)c2ccccc2C)sc2c1CCCC2	i	i	i	89µM
COCCNCc1ccc(-c2cc3nccc(Oc4ccc(NC(=S)NC(=O)Cc5ccc(F)cc5)cc4F)c3s2)nc1	i	nt	nt	?
c1ccc2c(-c3cnn4cc(-c5ccc(N6CCNCC6)cc5)cnc34)ccnc2c1	i	?	i	56µM!
CCOC(=O)c1cnc2ccc(C)cc2c1NCCc1ccc(OC)c(OC)c1	i	i	i	i
CC[C@H](C)[C@@H]1NC(=O)[C@H](Cc2ccc(OC)cc2)NC(=O)CCCSC[C@@H](C(=O)N2CCC[C@H]2C(=O)N[C@@H](CC(C)C)C(=O)NCC(N)=O)NC(=O)[C@H](CC(N)=O)NC(=O)[C@H](CCC(N)=O)NC1=O	i	nt	nt	i
CC(C)(O)C(=O)N1CCN(c2ccc(C(F)(F)F)c(C3=C(c4c[nH]c5ccccc45)C(=O)NC3=O)c2)CC1	i	nt	nt	11µM
Cc1cc2c(s1)c1cnn(Cc3ccc(C)c(F)c3)c(=O)c1n2C	nt	nt	nt	79µM
CC(C)(C)c1ccc(-c2nc(SCCCOc3ccccc3)n3[nH]c(=O)cc3n2)cc1	?	i	i	?
CCn1c2ccccc2c2cc(CN3CCN(Cc4ccc(Cl)cc4)CC3)ccc21	?	i	i	?
COc1cccc(CN(C(=O)c2oc3cc(C)ccc3c2C)C2CCS(=O)(=O)C2)c1 (configuration not stated)	32µM	i	i	i
COc1cc(N2CCN(C)CC2)ccc1Nc1nccc(-c2cn(C)c3cnccc23)n1	i	nt	nt	i
CC(=O)c1ccc(NC(=O)c2cnn3c(C)cc(C)nc23)cc1	nt	nt	nt	i
O=C(NCC(c1ccccc1)c1ccccc1)c1nn(-c2ccccc2F)nc1CO	i	i	4µM	?
SMILES	FH mod	HTT-AS promoter	HTT prom inh	NTMT1 inhibitor
NC(=O)c1ccc(OCC2NC(=O)C3CCCN3C2=O)cc1 (configuration not stated)	i	nt	nt	i
COc1ccc(-c2nc(CSCC(=O)N3CCN(c4cccc(C)c4C)CC3)c(C)o2)cc1OC	?	i	13µM	i
Nc1ccn([C@@H]2C(F)=C(CO)[C@@H](O)[C@H]2O)c(=O)n1	i	nt	nt	?
O=c1cc(OCc2ccc(F)cc2)ccn1-c1ccc(OCCN2CCCC2)cc1	i	nt	nt	i
Cc1ccccc1NCc1cccn1-c1nnc(N2CCC(C)CC2)s1	i	i	i	i
Cc1ccc(Cn2c(SCc3ccc(C(=O)N4CCCCC4)cc3)nc3ccncc32)cc1	i	i	13µM	i
CCOC(=O)c1cnn(-c2ccc(C(=O)Nc3cc(OC)c(OC)c(OC)c3)cc2)c1N	i	i	i	89µM
Cc1cc(C)cc(NC(=O)N2CCN3CCCCC3C2)c1 (configuration not stated)	i	i	i	i
COc1cccc(C(=O)Nc2ccc(-n3nncc3-c3ccccc3)cc2)c1OC	i	i	i	56µM
Cc1ccc(-n2ncc3c(Nc4cccc(C)c4C)ncnc32)cc1	i	i	i	i
